Consider 90 compounds from PubChem BioAssay AID588466 (NMMLSC, 2011).

SMILES strings stand for the structures. Several values for one entry are separate records, joined by “and”; a condition that tells them apart may be missing. Equal entries are not always repeated. Hit rate of the full screen: of about 2,100 compounds, about 30 (1%) were called active.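 Rule for the calls: active = compounds whose mean binding response over two repeats is below 75% of the DMSO control; inactive = the rest.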 Not all results are given here.

In the assay the target is Desmoglein-3 (Homo sapiens) (UniProt P32926). Briefly: inhibitors of anti-DSG3 scFv binding to DSG3, confirmation, biochemical, cherry pick 1, bead-based, flow cytometry (AID 588466).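 Note: 100% = 2% DMSO vehicle and 0% = excess soluble DSG3 blocking control.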 Particulars: Protein G beads with DSG3, scFv-GFP binding, at 10 µM, active compounds read low. For orientation: In flow cytometry, cells or beads pass a laser one at a time.
Sequence of Desmoglein-3 (Homo sapiens) (P32926 whole entry, looked up): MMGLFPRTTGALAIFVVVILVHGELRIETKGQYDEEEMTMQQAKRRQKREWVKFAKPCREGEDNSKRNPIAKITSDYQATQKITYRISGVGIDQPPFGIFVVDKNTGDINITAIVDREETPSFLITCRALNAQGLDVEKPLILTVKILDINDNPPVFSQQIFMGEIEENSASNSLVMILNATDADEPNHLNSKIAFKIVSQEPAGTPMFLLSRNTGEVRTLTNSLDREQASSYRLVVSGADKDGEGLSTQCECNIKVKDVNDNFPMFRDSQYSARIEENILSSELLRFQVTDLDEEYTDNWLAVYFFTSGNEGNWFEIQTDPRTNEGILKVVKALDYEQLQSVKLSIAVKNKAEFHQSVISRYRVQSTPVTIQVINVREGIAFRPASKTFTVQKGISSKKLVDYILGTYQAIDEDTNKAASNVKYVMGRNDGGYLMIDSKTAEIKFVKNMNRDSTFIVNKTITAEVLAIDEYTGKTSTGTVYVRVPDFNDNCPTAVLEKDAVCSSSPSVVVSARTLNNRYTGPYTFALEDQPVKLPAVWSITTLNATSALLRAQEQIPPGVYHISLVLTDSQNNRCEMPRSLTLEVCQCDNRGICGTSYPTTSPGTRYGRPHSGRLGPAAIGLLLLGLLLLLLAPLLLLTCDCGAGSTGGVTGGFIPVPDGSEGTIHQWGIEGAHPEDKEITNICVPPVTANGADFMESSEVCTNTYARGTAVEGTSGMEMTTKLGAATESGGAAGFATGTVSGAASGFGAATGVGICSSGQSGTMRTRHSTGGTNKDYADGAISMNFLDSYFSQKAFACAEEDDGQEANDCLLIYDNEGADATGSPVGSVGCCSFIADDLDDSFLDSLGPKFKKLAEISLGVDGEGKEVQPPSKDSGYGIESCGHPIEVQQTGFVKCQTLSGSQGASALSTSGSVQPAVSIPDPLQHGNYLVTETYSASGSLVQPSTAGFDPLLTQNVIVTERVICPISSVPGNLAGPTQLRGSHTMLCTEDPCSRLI
As for `COc1ccc(NC(=O)c2ccc(NC(=O)CN3CCN(c4ccccc4)CC3)cc2)cc1`, the binding response (% of DMSO) was 90.4% (inactive).
With `CCn1cc(C(=O)NCc2cccnc2)c(=O)c2cc(F)c(N3CCN(C(=O)c4ccco4)CC3)cc21` the figure was 105% (inactive); with `Cc1cc(NC(=O)CSc2nccn2-c2ccc(Cl)cc2)no1`, 103% (inactive).
For the compound `O=C(CN1CCN(S(=O)(=O)c2cc(Br)ccc2Br)CC1)NCc1ccccc1Cl`, the binding response (% of DMSO) is 108% (inactive).
With `COC(=O)[C@]1(C)N[C@H](CN(C)C(=O)Nc2ccc(OC)cc2)[C@@H]2C(=O)N(C)C(=O)[C@@H]21`, the binding response (% of DMSO) is 95.3% (inactive).
With `Cc1cc2ccccc2n1CCNC(=O)c1ccc(S(=O)(=O)N2CCCCC2)cc1` the figure was 94.7% (inactive).
With `COc1ccc(C2=Nn3c(nnc3-c3ccccc3Cl)SC2)cc1OC1CCOC1` (stereo not given) the figure was 91.3% (inactive); with `CCc1nnc(NC(=O)CCC(=O)NCc2ccccc2Cl)s1`, 97.5% (inactive); with `Cc1nnc(NC(=O)c2ccc(-c3ccc(Cl)cc3)o2)s1`, 104% (inactive).
As for `CCCCN(CCCC)C(=O)c1cc(Cl)ccc1[N+](=O)[O-]`, the binding response (% of DMSO) is 98.8% (inactive).
On to `Cc1ccc(C)c(N2CCN(C(=O)Cc3cn(C)c4ccccc34)CC2)c1`, for which the binding response (% of DMSO) was 104% (inactive).
Turning to `CCOC(=O)c1sc(NC(=O)C(CC)Sc2nccn2C)nc1C` (stereo not given), the binding response (% of DMSO) was 105% (inactive).
With `O=C(Nc1ccc(N2CCN(C(=O)c3ccccc3)CC2)cc1)c1cc2ccccc2o1`, the binding response (% of DMSO) is 93.8% (inactive).
With `Cc1cc(=O)oc2cc(OCC(=O)OCC(=O)Nc3ccccc3Br)ccc12`, the binding response (% of DMSO) was 112% (inactive).
For `O=C(CSc1nc(=O)[nH]c2c1CCCC2)Nc1ccc(F)cc1F`, the binding response (% of DMSO) is 106% (inactive).
In the case of `CC1C(=O)N2CCCc3cc(S(=O)(=O)N4CCC(C(N)=O)CC4)cc1c32` (stereo not given), the binding response (% of DMSO) is 104% (inactive).
As to `COc1ccc(NC(=O)Cn2nnc(C(=O)NCc3ccccc3)c2N)cc1Cl`, the binding response (% of DMSO) was 76.4% (inactive).
For the compound `COc1ccc(S(=O)(=O)N2CCN(CC(=O)Nc3cc(Cl)ccc3Cl)CC2)cc1`, the binding response (% of DMSO) was 95% (inactive).
With `COC(=O)c1oc2ccc(Cl)cc2c1NC(C)=O` the figure was 100% (inactive); with `CCN(CC)CCn1c2c(c(SCC(=O)Nc3ccc(C)c(F)c3)nc1=O)CCC2`, 103% (inactive).
As to `CCOc1ccc(-n2nc3ccc(NC(=O)c4ccc5c(c4)OCCO5)cc3n2)cc1`, the binding response (% of DMSO) was 85.4% (inactive).
Take `O=C(Nc1cc(Cl)ccc1-n1cncn1)c1cn2ccccc2n1`: the binding response (% of DMSO) was 111% (inactive).
Turning to `CCN1CCN(c2ccc(S(=O)(=O)N3CCOCC3)cc2NC(=O)CCSC)CC1`, the binding response (% of DMSO) was 105% (inactive).
The figure for `COc1ccc(CNC(=O)c2ccc(Cl)c(NC3=NC4CS(=O)(=O)CC4S3)c2)cc1` (stereo not given) is 104% (inactive).
With `COc1ccc(C)cc1NS(=O)(=O)c1ccc2c(c1)CCN2C(C)=O` the figure was 99.4% (inactive); with `Fc1ccc2nc(C3CCCCN3Cc3nc(CC4CC4)no3)[nH]c2c1` (stereo not given), 102% (inactive).
Consider `CN(CCC1CCOCC1)C(=O)C1CCC(=O)N(CCc2ccccc2)C1` (stereo not given), for which the binding response (% of DMSO) is 101% (inactive).
In the case of `O=C(NCc1ccccc1)C1CCN(S(=O)(=O)c2cccc3cccnc23)CC1`, the binding response (% of DMSO) was 109% (inactive) and 103% (inactive).
With `CSc1ccccc1OCc1cc(C(=O)N2CCN(Cc3nccn3C)CC2)no1`, the binding response (% of DMSO) was 106% (inactive).
In the case of `COc1ccc(CCn2nnnc2C(C(C)C)N2CCN(c3ncccn3)CC2)cc1OC` (stereo not given), the binding response (% of DMSO) was 96.4% (inactive).
For the compound `COc1ccc(C(=O)NCc2ccc(C)cc2)cc1S(=O)(=O)N1CCCC1`, the binding response (% of DMSO) was 105% (inactive).
Regarding `NNc1nc2c(-c3ccc(Cl)cc3)nnn2c2ccccc12`, the binding response (% of DMSO) is 91.9% (inactive).
For the compound `Cc1ccc(C)n1NC(=O)c1cccs1`, the binding response (% of DMSO) is 91.4% (inactive).
Turning to `Clc1ccc(-n2ncc3c(NCc4cccnc4)ncnc32)cc1Cl`, the binding response (% of DMSO) was 91.8% (inactive).
Regarding `CCOC(=O)Cc1csc(NC(=O)COc2ccccc2)n1`, the binding response (% of DMSO) was 99.8% (inactive).
The figure for `CC(=O)Nc1ccc(C(=O)OCC(=O)c2ccc(S(=O)(=O)N3CCCCC3)cc2)cc1` is 110% (inactive); for `COc1ccccc1CN(C)C[C@@H]1OCc2cnnn2CCCC(=O)N([C@@H](C)CO)C[C@H]1C` it is 96.2% (inactive); for `C[C@H](CO)N1C[C@H](C)[C@@H](CN(C)Cc2ccc(-c3ccccc3)cc2)Oc2c(NS(=O)(=O)c3cn(C)cn3)cccc2C1=O` it is 98.2% (inactive).
`Nc1cccc(C(=O)c2ccccc2C(=O)O)c1`: the binding response (% of DMSO) was 98.2% (inactive).
With `CCOc1ccc(C(=O)Nc2cccc3cccnc23)cc1` the figure was 93% (inactive); with `Cc1ccc(NC(=O)CN2C(=O)NC(Cc3c[nH]c4ccccc34)C2=O)cc1S(=O)(=O)N1CCCCC1` (stereo not given), 102% (inactive).
Turning to `Cc1ccc(S(=O)(=O)N2CCCCC2)cc1NC(=O)CCNC(=O)c1ccccc1Cl`, the binding response (% of DMSO) is 98.5% (inactive).
With `O=C(c1cnn(-c2nc3ccccc3s2)c1)c1ccccc1O` the figure was 102% (inactive); with `CCc1cc2cc3c(cc2nc1SCC(=O)Nc1cc(C)on1)OCO3`, 103% (inactive).
The figure for `CCOc1ccc2c(c1)C(NC(C)=O)C(=O)N2CCN1CCOCC1` (stereo not given) is 97.4% (inactive).
With `NS(=O)(=O)c1ccc(NC(=O)c2ccc(F)cc2F)c(NC(=O)c2ccc(F)cc2F)c1` the figure was 104% (inactive); with `Cc1ccc(/C=N/N2CCN(c3ccc(Cl)cc3)CC2)o1`, 101% (inactive); with `CC(=O)C1=C(O)CC(c2ccccc2)CC1=NCCc1c(C)[nH]c2ccc(C)cc12` (stereo not given), 96.5% (inactive).
Consider `CC1=C(C(N)=O)C(c2cccnc2)n2nc(SCc3ccccc3Cl)nc2N1` (stereo not given), for which the binding response (% of DMSO) is 103% (inactive).
For the compound `Cc1cnc(NS(=O)(=O)c2ccccc2)c(C)n1`, the binding response (% of DMSO) was 98.8% (inactive).
On to `Cc1nc(SCc2nc3c([N+](=O)[O-])cccc3[nH]2)c2oc3ccccc3c2n1`, for which the binding response (% of DMSO) was 108% (inactive).
With `COc1cccc(-c2nc(NCc3ccco3)c3ccccc3n2)c1O` the figure was 89.5% (inactive); with `C=CCNc1nc(-c2cccc(OC)c2O)nc2ccccc12`, 92.4% (inactive); with `COCC(C)n1c(C)cc(C(=O)COC(=O)c2nn(C)c(=O)c3ccccc23)c1C` (stereo not given), 98.2% (inactive).
`Cc1ccc(NC(=O)COc2ccc3c(c2)OCO3)c(C)c1`: the binding response (% of DMSO) is 103% (inactive).
The figure for `COc1ccc(-c2cc(=O)oc3cc(OCC(=O)Nc4ccccn4)ccc23)cc1` is 88.2% (inactive); for `COc1ccc(NC(=O)c2cc(-c3ccco3)nc3ccccc23)cc1` it is 74.5% (inactive); for `COc1ccc(OC)c(NS(=O)(=O)c2ccc(-c3coc(C)n3)cc2)c1` it is 97.3% (inactive).
Regarding `COc1ccc(CC(=O)Nc2cccc(C(=O)NN3C(=O)c4ccccc4C3=O)c2C)cc1`, the binding response (% of DMSO) is 102% (inactive).
With `COc1ccc(C(=O)Nn2c(C)nc3ccccc3c2=O)cc1Br` the figure was 98% (inactive); with `COc1ccc2cc(C(=O)COC(=O)COc3ccc4c(C)cc(=O)oc4c3)ccc2c1`, 91.2% (inactive); with `CCOC(=O)N1CCC(n2c(SCC(=O)c3ccccc3)nc3ccsc3c2=O)CC1`, 93.2% (inactive).
`Cc1cnc(C(=O)N2CCN(S(=O)(=O)c3cc(C(F)(F)F)cc(C(F)(F)F)c3)CC2)cn1`: the binding response (% of DMSO) is 110% (inactive).
In the case of `CCOc1ccc2nc(NC(=O)c3ccc(S(=O)(=O)N4CCOCC4)cc3)sc2c1`, the binding response (% of DMSO) was 77.7% (inactive).
With `COc1ccc(-n2ccc(=O)c(C(=O)Nc3ccc(S(=O)(=O)Nc4nccs4)cc3)n2)cc1` the figure was 99.6% (inactive).
For the compound `O=C(COc1ccccc1Cl)NCCNC(=O)c1ccccn1`, the binding response (% of DMSO) was 101% (inactive).
Take `COc1ccc(NC(=O)CCCC(=O)c2ccccc2)cc1`: the binding response (% of DMSO) was 103% (inactive).
As to `C[C@H]1COC(=O)[C@@H](Cc2ccc(F)cc2)CC/C=C/C[C@@H](CC(=O)N(CCO)Cc2ccccc2)C(=O)N1`, the binding response (% of DMSO) was 104% (inactive).
As to `COc1cc(CN2CCC(n3nccc3NC(=O)C3CC3)CC2)cc(OC)c1`, the binding response (% of DMSO) is 104% (inactive).
For the compound `CCOC(=O)c1cc(-c2ccc(/C=C3/C(=O)N(c4ccc(C(=O)O)cc4)N=C3C)o2)ccc1Cl`, the binding response (% of DMSO) was 54.4% (active).
Regarding `O=C(NCCCN1CCOCC1)c1cc(-c2cccc(Br)c2)nc2ccccc12`, the binding response (% of DMSO) was 102% (inactive).
With `CC(C)Oc1ccc(C(=O)Nc2c3c(nn2-c2ccccc2)CS(=O)(=O)C3)cc1` the figure was 96.5% (inactive).
Regarding `Cc1ccc(Sc2ncccc2COC(=O)Nc2c(C)cccc2C)cc1`, the binding response (% of DMSO) is 96.3% (inactive).
With `Cc1ccc(NS(=O)(=O)c2ccc3c(c2)n(C)c(=O)n3C)cc1` the figure was 100% (inactive).
`Cc1ccc(NC(=O)Cc2ccc([N+](=O)[O-])cc2)c(Br)c1`: the binding response (% of DMSO) was 95.5% (inactive).
With `O=C(Nc1nc(-c2ccccc2)c(-c2ccccc2)s1)c1ccc(S(=O)(=O)N2CCCCC2)cc1` the figure was 96.3% (inactive); with `Cc1cc2oc(=O)cc(-c3ccccc3)c2c(C)c1-c1ccc(F)c(Cl)c1`, 105% (inactive).
With `CCOc1ccccc1NS(=O)(=O)c1ccc2[nH]c(=O)[nH]c2c1`, the binding response (% of DMSO) was 89.3% (inactive).
Consider `CCc1ccc(Cn2nnc(C(=O)Nc3ccc(OC)cc3OC)c2N)cc1`, for which the binding response (% of DMSO) was 96.2% (inactive).
For the compound `COc1ccc(CNC(=O)C(C)n2nc(C)c3c(C)n(-c4ccccc4)nc3c2=O)c(OC)c1` (stereo not given), the binding response (% of DMSO) was 95.7% (inactive).
The figure for `O=C(CCCCCCN1C(=O)c2ccccc2C1=O)NC1CCCCC1` is 105% (inactive); for `COc1ccc(NC(=O)c2cc(-c3ccc(C)o3)nc3ccccc23)cc1OC` it is 103% (inactive).
With `CNC(=O)CN1C(=O)NC(c2ccccc2)(c2ccccc2)C1=O` the figure was 100% (inactive).
For `NC(=O)CC(NC(=O)Cc1cccc2ccccc12)c1ccc(NCCOc2ccccc2)c([N+](=O)[O-])c1` (stereo not given), the binding response (% of DMSO) is 104% (inactive).
The figure for `CN1CCN(Cc2nc3ccccc3c(=O)n2Cc2nc(-c3ccc([N+](=O)[O-])cc3)cs2)CC1` is 103% (inactive).
As to `CCCN(CCC)CCNC(=O)Cn1cnc2sc(C)c(S(=O)(=O)N3CCOCC3)c2c1=O`, the binding response (% of DMSO) is 99.3% (inactive).
With `CCOc1ccc(NC(=O)c2nc(SCC)ncc2Cl)cc1` the figure was 101% (inactive).
With `COc1ccc(-c2ccc(-c3nc4c(c(=O)[nH]c(=O)n4Cc4ccccc4)n3C)o2)c([N+](=O)[O-])c1` the figure was 87.1% (inactive).
With `CC1=CCC2C(=O)N(c3ccc(C)c(Br)c3)C(=O)C2C1` (stereo not given) the figure was 109% (inactive); with `CCOC(=O)CSc1nc2sc(C)c(C)c2c(=O)n1N`, 104% (inactive).
